The list is not random: actives were taken first. Their share in the collection is about 21%.
Pf growth 48h = P. falciparum growth inhibition at 48 hours (one generation); P. falciparum luciferase growth in erythrocytes, 48 h; Potency, µM (series often up to 28.7 µM), for inactives: at the top dose activity change, negative = inhibition, usual class: inhibitors; hit rate 5.9% among 310,000; note: potency is the fitted concentration of half-maximal effect; % is set by controls: 0 for no effect and ±100 for the full control effect
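Luciferase-expressing parasites in RBCs, 2% Hct / 0.1% parasitemia final; RPMI 1640 + 0.5% Albumax; 37 C, 5% CO2, one generation; luminescence read-out, lower signal = inhibition.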
Sm TGR block = S. mansoni TGR enzyme inhibition; Q962Y6; purified TGR, DTNB reduction, TNB absorbance 405 nm; Potency, µM (titrated, usually from 114 µM), for the others: top-dose activity change, negative = inhibition, hits mostly inhibitors; hit rate 3% among 360,000; AID 485364; note: potency is the fitted concentration of half-maximal effect; % is set by controls: 0 for no effect and ±100 for the full control effect; nearly all actives have a fitted effect of over 60% in size
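TGR 20 nM + NADPH 100 uM (dispensed conc.), cpd preinc 15 min RT; start with NADPH (500 uM addition) then DTNB (15 mM addition). Kinetic TNB absorbance, 405 nm filter. Four-parameter Hill fit across titration.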
NS1 function inh = inhibitors of influenza NS1 protein function | Potency, µM (titrated, usually from 46.1 µM), without a hit: at the highest dose activity, positive = more growth | hit rate 0.4% among 270,000 | AID 2326; calls by dose curve; note: potency is the fitted concentration of half-maximal effect; actives are rising curves; nearly all actives have a fitted effect of over 50% in size
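Compounds were scored for reversing the slow growth caused by influenza A NS1 in S. cerevisiae, measured by optical density at 600 nm. Assay medium contained 2% galactose at pH 6.0; NS1-free yeast of the same strain were the positive control.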
Cycloheximide cs = affects cycloheximide protein synthesis inhibition readout, counter-screen; hit rate 12% among 300,000; max response, %; AID 2314; cell reporter, cycloheximide protein synthesis inhibition counterscreen; in the data active = max response mostly above about 13%, no sharp cut-off; inactive = mostly below about 14%; note: read at 38.3 µM for the half of the compounds with a filed dose; 0% is about no effect
Shiga toxin inh = Shiga toxin inhibition; Vero cells, Shiga toxin protein synthesis inhibition reporter; inhibition, % at 38.7 µM; hit rate 9.2% among 290,000; in the data active = inhibition mostly above about 28%, no sharp cut-off; inactive = mostly below about 43%; note: 0% is about no effect
Pf growth 96h = P. falciparum growth inhibition at 96 hours | Potency, µM (series often up to 28.7 µM), for inactives: at the highest dose activity change, negative = inhibition, most hits filed as inhibitors | P. falciparum luciferase reporter growth, 96 h | hit rate 6.9% among 320,000 | AID 504834; note: potency is the fitted concentration of half-maximal effect; % is set by controls: 0 for no effect and ±100 for the full control effect
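96 h incubation, 37 C, 5% CO2, of luciferase-reporter P. falciparum-infected RBCs (2% hematocrit, 0.05% parasitemia final) with test compounds; endpoint luminescence.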
The depositor's hits bear a star; i = inactive; ? = inconclusive; . = no result given; [ ] = dose if it differs, or a comment. Unless noted, calls come from the whole dose curve; as a rule, active = well fitted curve in the direction sought with a large enough effect; inconclusive = small, poorly fitted or top-dose-only effect, or another doubt; inactive = no such curve, though single readings can be large; an effect the other way counts as inactive or inconclusive.

SMILES | Pf growth 48h | Sm TGR block | NS1 function inh | Cycloheximide cs | Shiga toxin inh | Pf growth 96h
O=[N+]([O-])c1ccccc1S(=O)(=O)N1CCCCC1 | 25% | -22% | 12% | -1 | -14 | 0%
Cc1ccc(N=Nc2c(O)ccc3n[nH]nc23)cc1 | 90% | 32µM* | -86% | 42* | 103* | 37%
CCc1cc(OCCOCCN(C)C)ccc1Cl | -16% | 10% | -13% | 0 | -11 | 12%
COc1cc(OC)c(NC(=O)NCCn2nnc3cc(S(=O)(=O)N(C)C)ccc32)cc1Cl | . | -4% | . | . | . | .
CCOc1ccc(CNC(=O)CCS(=O)(=O)c2cc3c4c(c2)CCN4C(=O)CC3)cc1 | . | 1% | . | . | . | .
Cc1nc(OCC(C)C)c2sc3nc4c(cc3c2n1)COC(C)(C)C4 | 58% | 0% | 7% | 20* | 60* | 121%
c1ccc(-n2ncc3c(N4CCN(CCOc5cccc6ccccc56)CC4)ncnc32)cc1 | . | -24% | 3% | 4 | 9 | -7%
C#CCNC(=O)C1=C[C@@H](c2ccc(Br)cc2)C[C@@H](OCCCCO)O1 | ? | 0% | -5% | 13* | 35* | 8.3µM*
CCOC(=O)c1cccc(NC(=O)N2CCOCC2)c1 | 17% | 10% | -1% | 4 | -11 | -23%
CNc1oc(/C=C/c2cccc(OC)c2)nc1C#N | 69% | 0% | -3% | 35* | 99* | 165%
COc1ccccc1N=Cc1c(C)[nH]n(-c2ccc(C)cc2C)c1=O | 5% | 40µM* | 4% | -2 | -9 | 15%
CCOC(=O)c1sc(-c2ccccc2)cc1NC(=O)Nc1ccccc1 | 0% | -11% | -25% | 8 | 4 | ?
O=C(Cn1cnc2nc3c(cc2c1=O)CCCC3)Nc1ccc(F)cc1Cl | . | 1% | . | . | . | .
COc1ccc(Cl)cc1NC(=O)COC(=O)CC(C)(C)CC1=NS(=O)(=O)c2ccccc2N1 | . | -18% | . | . | . | .
COc1ccc(NC(=O)CN(C)S(=O)(=O)c2ccc3c(c2)CC(C)N3C(C)=O)c(OC)c1 (stereo unspecified) | ? | 2% | 5% | 2 | 9 | 7.4µM*
C=CCNC(=O)CSc1ncc2c(n1)-c1c(csc1SC)CC2 | 0% | -17% | -4% | -1 | -2 | -14%
Cc1cccc(C)c1-n1ncc(C(=O)NCCCN2CCC(C)CC2)c1C1CCN(C(=O)OC(C)(C)C)CC1 | . | 1% | . | . | . | .
NNC(=S)NCCc1ccccc1 | -6% | 6% | 1% | 8 | 30 | ?
C/C(=N\N1C(=O)c2ccccc2NC1c1ccco1)c1ccccc1O (stereo unspecified) | 43% | 2% | -3% | 32* | 65* | 17%
CCN(CC(=O)Nc1c(F)cccc1F)C(=O)c1ccc(Cl)c(S(=O)(=O)N2CCCCC2)c1 | -23% | -18% | -6% | -3 | -1 | ?
Cc1ccc(C(=O)NCc2ccccn2)c(Cl)c1 | 32% | 0% | -8% | 31* | 63* | 42%
Cc1ccc2cc(C(c3nnnn3C3CCCC3)N(Cc3ccco3)Cc3cccs3)c(=O)[nH]c2c1 (stereo unspecified) | . | -29% | 26% | 8 | -4 | ?
Nc1nnc(SCC(=O)c2ccco2)s1 | 19% | -10% | 8% | -2 | 17 | 36%
Cc1cc(C)cc(C(=O)Nc2c(C(=O)Nc3ccccc3F)oc3ccccc23)c1 | . | 18% | . | . | . | .
CCCCc1c(C)nc2cc(-c3ccco3)[nH]n2c1=O | ? | -29% | 0% | 34* | 79* | ?
SMILES | Pf growth 48h | Sm TGR block | NS1 function inh | Cycloheximide cs | Shiga toxin inh | Pf growth 96h
Fc1ccc(C(Nc2ccccc2Cl)c2nnc(-c3ccccc3Cl)o2)cc1 (stereo unspecified) | . | 11% | . | . | . | .
CCc1nc(OCc2ccco2)c2sc3nc4c(cc3c2n1)COC(C)(C)C4 | -12% | 10µM* | -10% | 4 | 5 | .
CC(=O)c1ccc(OCC(O)CN2C(C)CCCC2C)cc1 (stereo unspecified) | . | 3% | -1% | -6 | -3 | 8.3µM*
COc1cc(C(=O)NCC(=O)N/N=C/c2ccco2)cc(OC)c1OC | 21% | -4% | 3% | -2 | -2 | -2%
O=C(c1ccc(Cl)cc1)[C@@H]1[C@@H]2C(=O)N(c3ccccc3)C(=O)[C@@H]2C2c3ccccc3C=NN21 (stereo partly specified) | 19% | -9% | ? | -1 | 12 | -3%
COc1c(C)cc(C(=O)C2CCCN(C(=O)c3snnc3C)C2)cc1C (stereo unspecified) | -5% | -11% | -8% | -3 | -7 | ?
COc1cccc(NC(=O)Cc2csc(NC(=O)Nc3ccccc3OC)n2)c1 | ? | -10% | . | . | . | ?
COc1ccc(N2CCN(C(CNS(C)(=O)=O)c3ccco3)CC2)cc1 (stereo unspecified) | 38% | -3% | . | 4 | 11 | 104%
Cc1cccc(-c2nc(N)nc(N)n2)c1 | 88% | 10% | -3% | 34* | 48 | 120%
Cn1c(=O)c(C(=O)COC(=O)c2cc(-c3ccco3)nc3ccccc23)c(N)n(Cc2ccccc2)c1=O | 5.2µM* | 3.2µM* | 8.9µM* | -1 | 29 | 6.6µM*
Cn1cc(/C=C2/SC(=O)N(c3ccccc3)C2=O)c2ccccc21 | 53% | 0% | 15% | 25* | 43 | 154%
O=C(O)/C=C/c1coc2ccccc2c1=O | 30% | -22% | -6% | 33* | 12 | 29%
C=C(C)CN(CC)Cc1c(C(=O)N(C)CCCC)nc2ccccn12 | -9% | -6%[57.1 µM] | 1% | 1 | 9 | 9.3µM*
FC(F)Sc1ccc(NC(=S)NC2CCCC2)cc1 | 86% | 5% | . | 38* | 64* | 25%
COc1ccc(NC(=O)c2cc(F)cc(F)c2)cc1Cl | 117% | 3% | 7% | 27* | 82* | .
Cc1cc(Cl)c2oc(C(=O)N(C)CC3CCOCC3)c(C)c2c1 | 49% | -16% | -21% | 38* | 71* | ?
COC(=O)c1[nH]c2ccc(C)cc2c1NC(=O)CN1CCCC(C)(C)C1 | ? | -8% | 2% | -4 | -12 | 12µM*
O=C(/C=C/c1cccc(OCc2ccccc2)c1)c1cccnc1 | 7% | ? | -13% | 8 | -11 | 166%
CC(C)NC(=O)c1cc2cc(Br)ccc2oc1=O | ? | 0% | 6% | 30* | 86* | 7%
CC(=N)C1=C(O)CC(C)(C)CC1=O | -4% | -24% | -1% | -1 | 19 | 44%
CCCSc1nnc(NC(=O)Nc2ccccc2OC)s1 | 18% | -6% | 0% | 34* | 96* | 19%
CCc1nnc(NS(=O)(=O)c2ccc(N/C=C\C(=O)c3ccc(F)cc3)cc2)s1 | -14% | . | 7% | 47* | 66* | -24%
COC(=O)CCC(=O)OC1(C)C(=O)C2=CN(CCCCO)C(c3ccc(OC)cc3)=CC2=C(Br)C1=O (stereo unspecified) | ? | 45µM* | -6% | -1 | 7 | ?
S=C(NNc1ccc2ccccc2c1)NC1CCCCC1 | -1% | -22% | -13% | 49* | 61* | -4%
CCOc1ccc2oc(C(=O)NC(C)(C)CC)c(C)c2c1 | 121% | 1% | . | 48* | 67* | 54%
